In PubChem BioAssay (Tox21):
Inconclusive results are not listed. Where a structure was tested more than once in an assay, its records may differ in their call. The source made the active and inactive calls. Calls follow the shape of the dose curve; as a rule, active = well fitted curve in the direction sought with a large enough effect in the repeat runs; inconclusive = weak or mixed curves; inactive = no such curve, though single readings can be large; an effect the other way counts as inactive or inconclusive.

How the values were obtained:
[1] = A CellTox Green Cytotoxicity Assay to monitor cytotoxicity in HEK293 cells - 40 hour (AID 1224871); also: nearly all actives have a fitted effect of over 45% in size; also: potency is read from the fitted curve at half-maximal effect
Summary of the method: (§1)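 Seeding of HEK293 cells together with cytotoxicity dye preceded a 5 h incubation at 37 C/5% CO2. Test compounds in DMSO were then added and fluorescence monitored across 40 h.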

[2] = qHTS RealTime-Glo MT Cell Viability Assay in HEK293 cells - 16 hour (AID 1224872); also: nearly all actives have a fitted effect of over 50% in size; also: potency is read from the fitted curve at half-maximal effect
Summary of the method: (§2)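 Homogeneous bioluminescent viability format in HEK293 cells (600 cells/well). Following 5 h at 37 C/5% CO2, 23 nL compound was pintooled; the signal was measured repeatedly during 40 h incubation.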

[3] = qHTS RealTime-Glo MT Cell Viability Assay in HepG2 cells - 8 hour (AID 1224873); also: nearly all actives have a fitted effect of over 55% in size
Summary of the method: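 Real-time viability: cells seeded at 600 per well together with NanoLuc and cell-permeant prosubstrate, compounds added after 5 h incubation. Luminescence tracked at 0, 8, 16, 24, 32 and 40 h of exposure.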

[4] = qHTS RealTime-Glo MT Cell Viability Assay in HEK293 cells - 40 hour (AID 1224874); settings: RealTime-Glo luminescence; max response: stronger effect = lower value; also: nearly all actives have a fitted effect of over 50% in size; also: potency is read from the fitted curve at half-maximal effect
Summary of the method: (§3)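 Tox21 screen in HEK293 using RealTime-Glo MT chemistry, with cells and reagent co-dispensed. Luminescence proportional to viable cell number was captured at intervals during 40 h compound exposure at 37 C.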

[5] = A CellTox Green Cytotoxicity Assay to monitor cytotoxicity in HEK293 cells - 24 hour (AID 1224875); also: series mostly up to about 77 µM; nearly all actives have a fitted effect of over 45% in size
Summary of the method: as §1

[6] = A CellTox Green Cytotoxicity Assay to monitor cytotoxicity in HepG2 cells - 16 hour (AID 1224876); also: nearly all actives have a fitted effect of over 45% in size
Summary of the method: (§4)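 Nonlytic assay: viable cells exclude the dye, so fluorescence scales with cell death. HepG2 at 600 cells/well, compounds added after 5 h, signal read across 40 h.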

[7] = qHTS RealTime-Glo MT Cell Viability Assay in HepG2 cells - 32 hour (AID 1224877); also: nearly all actives have a fitted effect of over 55% in size
Summary of the method: (§5)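 Cell number in HepG2 cultures estimated from NanoLuc luminescence generated by metabolic reduction of a prosubstrate by living cells. The homogeneous, nonlytic format allowed repeated reads at 0, 8, 16, 24, 32 and 40 h of compound exposure.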

[8] = A CellTox Green Cytotoxicity Assay to monitor cytotoxicity in HepG2 cells - 24 hour (AID 1224878); also: nearly all actives have a fitted effect of over 45% in size
Summary of the method: as §4

[9] = A CellTox Green Cytotoxicity Assay to monitor cytotoxicity in HepG2 cells - 40 hour (AID 1224879); also: nearly all actives have a fitted effect of over 40% in size
Summary of the method: as §4

[10] = qHTS RealTime-Glo MT Cell Viability Assay in HEK293 cells - 0 hour (AID 1224880)
Summary of the method: as §3

[11] = A CellTox Green Cytotoxicity Assay to monitor cytotoxicity in HEK293 cells - 32 hour (AID 1224881); also: nearly all actives have a fitted effect of over 40% in size; also: potency is read from the fitted curve at half-maximal effect
Summary of the method: as §1

[12] = A CellTox Green Cytotoxicity Assay to monitor cytotoxicity in HepG2 cells - 0 hour (AID 1224882); also: nearly all actives have a fitted effect of over 35% in size
Summary of the method: as §4

[13] = A CellTox Green Cytotoxicity Assay to monitor cytotoxicity in HepG2 cells - 32 hour (AID 1224883); also: nearly all actives have a fitted effect of over 50% in size
Summary of the method: as §4

[14] = A CellTox Green Cytotoxicity Assay to monitor cytotoxicity in HEK293 cells - 8 hour (AID 1224884); also: nearly all actives have a fitted effect of over 35% in size
Summary of the method: as §1

[15] = qHTS RealTime-Glo MT Cell Viability Assay in HepG2 cells - 16 hour (AID 1224885); also: nearly all actives have a fitted effect of over 50% in size
Summary of the method: as §5

[16] = qHTS RealTime-Glo MT Cell Viability Assay in HEK293 cells - 24 hour (AID 1224886); also: nearly all actives have a fitted effect of over 50% in size; also: potency is read from the fitted curve at half-maximal effect
Summary of the method: as §2

[17] = A CellTox Green Cytotoxicity Assay to monitor cytotoxicity in HEK293 cells - 16 hour (AID 1224888); also: nearly all actives have a fitted effect of over 35% in size
Summary of the method: as §1

[18] = qHTS RealTime-Glo MT Cell Viability Assay in HepG2 cells - 0 hour (AID 1224889); also: nearly all actives have a fitted effect of over 50% in size; also: potency is read from the fitted curve at half-maximal effect
Summary of the method: as §5

[19] = A CellTox Green Cytotoxicity Assay to monitor cytotoxicity in HepG2 cells - 8 hour (AID 1224890); also: nearly all actives have a fitted effect of over 45% in size
Summary of the method: as §4

[20] = qHTS RealTime-Glo MT Cell Viability Assay in HEK293 cells - 8 hour (AID 1224887); also: nearly all actives have a fitted effect of over 50% in size; also: potency is read from the fitted curve at half-maximal effect
Summary of the method: as §3
% is scaled to controls: 0 for no effect and ±100 for the full control effect.

CCCCCC[N+](=O)[O-]
inactive: Potency [1] | Potency [2] | Potency [3] | max response [4] 4.3% | Potency [5] | Potency [6] | Potency [7] | Potency [8] | Potency [9] | Potency [10] | Potency [11] | Potency [12] | Potency [13] | Potency [14] | Potency [15] | Potency [16] | Potency [17] | Potency [18] | Potency [19]

C=CC(C)=O
inactive: Potency [1] | Potency [2] | Potency [3] | max response [4] 4.78% | Potency [5] | Potency [6] | Potency [7] | Potency [8] | Potency [9] | Potency [10] | Potency [11] | Potency [12] | Potency [13] | Potency [14] | Potency [16] | Potency [17] | Potency [18] | Potency [19]

ClCC(Br)CBr (stereo unspecified)
inactive: Potency [1] | Potency [2] | Potency [3] | max response [4] 14.6% | Potency [5] | Potency [6] | Potency [7] | Potency [8] | Potency [9] | Potency [10] | Potency [11] | Potency [12] | Potency [13] | Potency [14] | Potency [16] | Potency [20] | Potency [17] | Potency [18] | Potency [19]

CCO[C@H]1O[C@@H]2OC3(C)CC[C@H]4[C@H](C)CC[C@@H]([C@H]1C)[C@@]24OO3
inactive: Potency [1] | Potency [2] | Potency [3] | max response [4] -21.5% | Potency [5] | Potency [6] | Potency [7] | Potency [8] | Potency [9] | Potency [10] | Potency [11] | Potency [12] | Potency [13] | Potency [14] | Potency [15] | Potency [16] | Potency [17] | Potency [18] | Potency [19]

CCCC(=O)Cl
inactive: Potency [1] | Potency [2] | Potency [3] | max response [4] 17% | Potency [5] | Potency [6] | Potency [7] | Potency [8] | Potency [9] | Potency [10] | Potency [11] | Potency [12] | Potency [13] | Potency [14] | Potency [15] | Potency [16] | Potency [20] | Potency [18]

Cc1cc(=O)[nH]o1
inactive: Potency [1] | Potency [2] | Potency [3] | max response [4] 2.1% | Potency [5] | Potency [6] | Potency [7] | Potency [8] | Potency [9] | Potency [10] | Potency [11] | Potency [12] | Potency [13] | Potency [14] | Potency [16] | Potency [20] | Potency [17] | Potency [18] | Potency [19]

CC(=O)NC1CCSC1=O (stereo unspecified)
inactive: Potency [1] | Potency [2] | Potency [3] | max response [4] -1.76% | Potency [5] | Potency [6] | Potency [7] | Potency [8] | Potency [9] | Potency [10] | Potency [11] | Potency [12] | Potency [13] | Potency [14] | Potency [15] | Potency [16] | Potency [20] | Potency [17] | Potency [18]

C=CCOC(C)=O
inactive: Potency [1] | Potency [2] | Potency [3] | max response [4] -6.55% | Potency [5] | Potency [6] | Potency [7] | Potency [8] | Potency [9] | Potency [10] | Potency [11] | Potency [12] | Potency [13] | Potency [14] | Potency [15] | Potency [16] | Potency [20] | Potency [17] | Potency [19]
active: Potency [18] 12.1 µM

CC(Cl)Cl
inactive: Potency [1] | Potency [2] | Potency [3] | max response [4] 3.34% | Potency [5] | Potency [6] | Potency [7] | Potency [8] | Potency [9] | Potency [10] | Potency [11] | Potency [12] | Potency [13] | Potency [14] | Potency [16] | Potency [20] | Potency [17] | Potency [18] | Potency [19]

CCOP(=S)(OCC)Oc1nc(Cl)c(Cl)cc1Cl
21.9 µM (active) and inactive: Potency [2] | Potency [16]
34.8 µM (active) and inactive: Potency [1]
19.5 µM (active) and inactive: Potency [20]
active: Potency [4] 24.6 µM
inactive: Potency [3] | max response [4] -11.7% | Potency [6] | Potency [7] | Potency [8] | Potency [10] | Potency [12] | Potency [13] | Potency [15] | Potency [18]
39 µM (active) and inactive: Potency [11]

C/C=C/C=O
inactive: Potency [1] | Potency [2] | Potency [3] | max response [4] 5.18% | Potency [5] | Potency [6] | Potency [7] | Potency [8] | Potency [9] | Potency [10] | Potency [11] | Potency [12] | Potency [13] | Potency [14] | Potency [16] | Potency [20] | Potency [17] | Potency [18] | Potency [19]

Nc1nc(=S)[nH][nH]1
inactive: Potency [1] | Potency [2] | Potency [3] | max response [4] 1.62% | Potency [5] | Potency [6] | Potency [7] | Potency [8] | Potency [9] | Potency [10] | Potency [11] | Potency [12] | Potency [13] | Potency [15] | Potency [16] | Potency [20] | Potency [17] | Potency [18]

CCCCCCC#N
inactive: Potency [1] | Potency [2] | Potency [3] | max response [4] 1.28% | Potency [5] | Potency [6] | Potency [7] | Potency [8] | Potency [9] | Potency [10] | Potency [11] | Potency [12] | Potency [13] | Potency [14] | Potency [15] | Potency [16] | Potency [17] | Potency [18] | Potency [19]

CC/C(=N\OC/C=C/Cl)C1=C(O)CC(C2CCOCC2)CC1=O (stereo unspecified)
inactive: Potency [1] | Potency [2] | Potency [3] | max response [4] 0.456% | Potency [5] | Potency [6] | Potency [7] | Potency [8] | Potency [9] | Potency [10] | Potency [11] | Potency [12] | Potency [13] | Potency [15] | Potency [16] | Potency [20] | Potency [17] | Potency [18] | Potency [19]
